# Laboratory results: the supplement of paper PMC9135407
# Structures can show the parent of a compound that is named as a salt.
# Tested on: primary human hepatic stellate cells (donor 1)
# Test: COL1A1 mRNA fold change vs DMSO (normalised to PSMB2); higher = more COL1A1 expression, active = hit call of the paper
# Conditions: 48 h
# Protocol: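 Secondary qRT-PCR screen in primary human HSCs (donor 1), 384-well plates, with compounds dispensed in quadruplicate and incubated for 48 h. Cells-to-CT lysates were used for multiplexed TaqMan qPCR of ACTA2 or COL1A1 with PSMB2 as reference. Fold changes versus DMSO come from a linear model (Ct_gene ~ Ct_PSMB2 + plate + chemical). A hit is defined as COL1A1 and ACTA2 FC <0.5 (FDR <0.05) with PSMB2 between 0.2 and 2.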
row,Compound,COL1A1 mRNA fold change
1,CN1[C@@H]2CC[C@H]1C[C@@H](OC(c1ccc(F)cc1)c1ccc(F)cc1)C2 [3 α-Bis-(4-fluorophenyl) methoxytropane hydrochloride] (33.3333 µM),1.54 (inactive)
2,O=c1[nH]c2ccccc2n1C1CCN(CCCC(c2ccc(F)cc2)c2ccc(F)cc2)CC1 [Pimozide] (33.3333 µM),0.027 (inactive)
3,C[C@@H]1O[C@@H](O[C@H]2C[C@@H](O)[C@]3(CO)[C@H]4[C@H](O)C[C@]5(C)[C@@H](C6=CC(=O)OC6)CC[C@]5(O)[C@@H]4CC[C@]3(O)C2)[C@H](O)[C@H](O)[C@H]1O [Ouabain] (33.3333 µM),0.0962 (active)
4,CC[C@H]1CN2CCc3cc(OC)c(OC)cc3[C@@H]2C[C@@H]1C[C@H]1NCCc2cc(OC)c(OC)cc21 [Emetine] (12.0333 µM),0.216 (active)
5,C[C@H](N)Cn1ccc2cc(F)c(Cl)cc21 [Ro 60-0175 fumarate] (33.3333 µM),2.21 (inactive)
6,CCN(CC)CCO[C@H]1CC[C@@]2(C)C(=CC[C@@H]3[C@@H]2CC[C@]2(C)C(=O)CC[C@@H]32)C1 (33.3333 µM),0.921 (inactive)
7,O=[N+]([O-])/C=C/c1ccc2c(c1)OCO2 (3.7 µM),0.638 (inactive)
8,C[C@]12CC[C@H](O)C[C@H]1CC[C@@H]1[C@@H]2CC[C@]2(C)[C@@H](C3=CC(=O)OC3)CC[C@]12O [Digitoxigenin] (33.3333 µM),0.099 (active)
9,CCN1CCN(C(=O)Cc2ccc(Nc3ncc(F)c(Nc4ccc(C(=O)Nc5ccccc5Cl)cc4)n3)cc2)CC1 [Aurora A Inhibitor I] (33.3333 µM),0.0414 (inactive)
10,O=C1C2CCN(CC2)C1(CO)CO (90 µM),1.07 (inactive)
11,CCCCCCCCCCCCCC(=O)O[C@@H]1[C@@H](C)[C@@]2(O)[C@@H](C=C(CO)C[C@]3(O)C(=O)C(C)=C[C@@H]23)[C@@H]2C(C)(C)[C@]12OC(C)=O [Phorbol 12-myristate 13-acetate] (27.0333 µM),0.71 (inactive)
12,CC1=NCCc2c1[nH]c1cc(O)ccc21 [Harmalol hydrochloride dihydrate] (24.4333 µM),1.24 (inactive)
13,CO[C@H]1CC[C@@H](O[C@H]2C[C@H]([C@]3(C)CC[C@]4(C[C@H](O)[C@@H](C)[C@@H]([C@@H](C)/C=C(\C)C(=O)[C@H](C)C[C@H](C)C(=O)O)O4)O3)O[C@]3(O[C@@H]([C@H]4O[C@@](O)(CO)[C@H](C)C[C@@H]4C)C[C@@H]3C)[C@@H]2C)O[C@@H]1C [Nanchangmycin] (11.1 µM),0.223 (active)
14,CC(C(=O)OC1CC2CCC(C1)N2C)c1ccc(Br)cc1 (configuration not stated) [PG-9 maleate] (33.3333 µM),0.598 (inactive)
15,"CN(C(=O)Cc1ccc(Cl)c(Cl)c1)[C@H](CN1CCCC1)c1ccccc1 [ICI-199,441 hydrochloride] (33.3333 µM)",0.743 (inactive)
16,O=C1/C(=C/c2ccccc2)C[C@@]2(O)[C@H]3Cc4ccc(O)c5c4[C@@]2(CCN3CC2CC2)[C@H]1O5 [BNTX maleate] (33.3333 µM),0.233 (inactive)
17,COc1ccc2c(c[n+](C)c3c4cc5c(cc4ccc23)OCO5)c1OC (6.66667 µM),0.204 (inactive)
18,CC1=C(CC/C(C)=C/CCC2=CC[C@H](C3=CC(=O)O[C@H]3O)O[C@H]2O)C(C)(C)CCC1 [Manoalide] (40 µM),0.236 (active)
19,CN[C@@H]1C[C@H]2O[C@@](C)([C@@H]1OC)n1c3ccccc3c3c4c(c5c6ccccc6n2c5c31)C(=O)NC4 [staurosporine] (35.6667 µM),0.11 (inactive)
20,COc1ccc2[nH]cc(C3=CCNCC3)c2c1 (33.3333 µM),2.45 (inactive)
21,Fc1cc(F)c2c(c1)[C@H]1C=CC[C@H]1C(c1cccnc1)N2 (some centres not stated) [Golgicide A] (33.3333 µM),0.111 (active)
22,CC1=C(O)C(=O)C=C2C1=CC=C1[C@@]2(C)CC[C@@]2(C)[C@@H]3C[C@](C)(C(=O)O)CC[C@]3(C)CC[C@]12C [Celastrol] (3.33333 µM),1.09 (inactive)
